The full list was thinned out, with hits kept by preference.
Dicer inh: blocks human Dicer maturation of pre-miR-21; Q9UPY3; cat-ELCCA pre-miR-21 Dicer processing, chemiluminescence; active compounds read high; z-score at 25 µM; 47,000 tested, 6% active; AID 1347074; in the data active = z-score above about 3, passing the limit was not always enough;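 also: plate controls were vehicle for no effect and no enzyme for full effect; higher signal means more uncleaved substrate so more Dicer inhibition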
* hit, by the source's call.

SMILES	Dicer inh
CCOC(=O)C(NC(=O)c1cccc(C)c1)(Nc1cc(C)ccn1)C(F)(F)F (configuration not stated)	-1.8
C=CCN1C(=O)C2(/C(=C(/O)c3ccc(C)c(F)c3)C(=O)C(=O)N2CCN(C)C)c2ccccc21 (configuration not stated)	0.78
Cc1nc2c(-c3ccc(Br)cc3)c(C(F)(F)F)nn2c(C)c1-c1ccccc1	-1
O=S(=O)(c1ccc(F)cc1)N1C=CC(C(F)(F)F)=NCC1	-0.77
CCOC(=O)c1ccc2nsnc2c1	2
O=C(COc1ccc(Cl)cc1)Nc1nccs1	-0.38
Cc1cc(C)cc(NC(=O)C2Sc3nnc(C)n3NC2c2ccc(F)cc2)c1 (configuration not stated)	-1.1
O=C1c2ccccc2C(=O)N1CNc1ccccc1Oc1ccc(Cl)cc1Cl	-0.05
COc1cc(C2NC(=O)c3cc([N+](=O)[O-])ccc3N2)cc(OC)c1OC (configuration not stated)	-0.44
CC1(C)NC(=O)N(Cc2ccccc2)C1=O	-0.41
C=CCOc1ccc(C2c3c(oc4ccccc4c3=O)C(=O)N2c2nc(C)c(C)s2)cc1 (configuration not stated)	0.63
COc1ccc(C2C3=C(CC(c4ccco4)CC3=O)Nc3nc4ccccc4n32)cc1 (configuration not stated)	3.1*
COc1ccc(N2CC(O)=C(c3nc4ccccc4c(=O)[nH]3)C2=N)cc1Cl	0.29
CCN(CC)C(=O)Cn1cc(C(=O)C2CC2)c2ccccc21	4.1*
CC1(C(=O)O)NCCc2c1[nH]c1ccccc21 (configuration not stated)	1.5
CC(C)c1ccc(N2C(=O)C3C4C=CC(CC4)C3C2=O)cc1 (configuration not stated)	3.5*
O=c1nc(Nc2ccc(OC(F)(F)F)cc2)c2ccccc2o1	0.39
Cc1ccc(-c2nnc3c4ccccc4c(C)nn23)cc1NC(=O)CSc1nc2ccccc2o1	2.5
Cc1ccc(-c2c3c(=O)n(C)c(=O)n(C)c3c3c(-c4ccccc4)cc(C)nn23)cc1	-0.32
CCOC(=O)N/N=C/c1ccc(N(C)CCC#N)cc1	-0.63
C=C1c2cc(C)c(C)cc2NC(=O)N1c1ccccc1	2.9
O=C1CC(Nc2ccccc2)C(=O)N1c1ccc(N2CCOCC2)cc1 (configuration not stated)	-0.25
Cc1ccc(S(=O)(=O)O/N=C(\N)c2ccc(C(F)(F)F)cc2)cc1	-1.6
Cc1ccc(CN2C(=O)C3C(c4ccccc4Cl)OC4(C(=O)c5ccccc5C4=O)C3C2=O)cc1 (configuration not stated)	0.24
CCCn1c(NCc2ccncc2)nc2ccccc21	1.3
SMILES	Dicer inh
S=C(NCCc1ccccc1)N/N=C/c1c(-c2ccc(Cl)cc2)[nH]c2ccccc12	3.7*
Cc1ccc(C2CC(C(F)(F)F)n3nc(C(=O)N4CCCCC4)c(Cl)c3N2)cc1 (configuration not stated)	0.49
CCOCCOC(=O)C1=C(C)NC2=C(C(=O)CC(C)(C)C2)C1c1ccc(CC)cc1 (configuration not stated)	-0.52
Cc1ccc(C2=NC(C(F)(F)F)(C(F)(F)F)N=C(N(C)C)O2)cc1	3.7*
COc1ccc(C2Nc3cccc4cccc(c34)N2)cc1Br	4.9*
CC(=O)Oc1ccc(OC(C)=O)c2cc3c(OC(C)=O)ccc(OC(C)=O)c3cc12	-0.98
Cc1noc(-c2ccc(Cl)cc2)c1C(=O)NNC(=O)c1ccc(C(F)(F)F)cc1	3.8
CN(C(=O)Cn1c(-c2cncs2)nc2ccccc21)c1ccccc1	0.95
CCCNC(=O)Cn1nc(C(F)(F)F)c(Br)c1C	-0.64
O=C(NCC1CCCO1)C1CC(c2cccc(Br)c2)=NO1 (configuration not stated)	-0.95
Cn1c2c(c(=O)n(C)c1=O)CN(Cc1ccc(F)cc1)CN2	4.3*
O=C(Nc1ccc(OC(F)F)cc1)NC1CCN(C(=O)OCc2ccccc2)CC1	-1.9
C=CCN(CC=C)Cc1c(C)[nH]c2ccc(C)cc2c1=O	1.5
CCN1C(=O)C2(/C(=C(/O)c3ccc(C)c(F)c3)C(=O)C(=O)N2CCOC)c2ccccc21 (configuration not stated)	8.7*
COc1cccc(N2Cc3ccccc3C2)c1	0.48
ONC(=Nc1ccc(C(F)(F)F)cc1)c1c(F)cccc1F	0.5
C=CCN1C(=O)C2(/C(=C(/O)c3ccccc3)C(=O)C(=O)N2CCN2CCOCC2)c2ccccc21 (configuration not stated)	1.5
O=C(NC(=S)N1CCc2ccccc21)c1cncc(C#Cc2ccccc2)c1	3.8*
COC(=O)C1=C(C)NC2=C(C(=O)CC(c3ccc(F)cc3)C2)C1c1cn[nH]c1-c1ccc(F)cc1 (configuration not stated)	0.92
CN(NC1OC(=O)c2ccccc21)c1ccccc1[N+](=O)[O-] (configuration not stated)	3.2*
Cc1ccc2c(c1)OC(c1ccc([N+](=O)[O-])s1)N2 (configuration not stated)	-0.66
O=C(Nc1nccs1)c1cc2ccccc2c(=O)s1	0.11
CC(C)C(=O)N(c1ccc2oc(=O)sc2c1)S(=O)(=O)c1cccs1	0.37
C=C(C)c1cccc(C(C)(C)NC(=O)N2CCN(c3ccccn3)CC2)c1	1.4
CC1(C)Cc2cccc(C(=O)NCC3COc4ccccc4O3)c2O1 (configuration not stated)	-0.31
SMILES	Dicer inh
Cc1ccc(S(=O)(=O)Oc2c(Cl)cc(C(C)(C)C)cc2Br)cc1	-1.1
Clc1ccc(SC2CN(C(c3ccccc3)c3ccccc3)C2)cc1	-2
Cc1ccc2nc(C3C(=O)c4ccc(O)cc4C3=O)cc(C)c2c1 (configuration not stated)	3.7*
O=C(Nc1ccc(OC(F)(F)F)cc1)N1CCN(c2ccc([N+](=O)[O-])cn2)CC1	-0.92
CN(C)c1ccc(NCc2ccccn2)cc1	-1.7
COc1ccc(C2c3c(oc4ccccc4c3=O)C(=O)N2c2ccccn2)cc1 (configuration not stated)	4.1*
COc1ccccc1N1CCN(C(=O)C(C)Oc2ccnc3c(C)ccc(C)c23)CC1 (configuration not stated)	3.6*
CC(C)NC(=O)CSc1nnc(-c2ccc3ncccc3c2)n1C	3.1*
CCOC(=O)c1oc2nc(-c3ccc(Cl)cc3)cc(-c3ccccc3)c2c1N	-3.5
CCCOC(=O)C1=C(C)NC2=C(C(=O)CC(C)(C)C2)C1c1ccc(SC)cc1 (configuration not stated)	1.6
CC1(C)CC(=O)C2=C(C1)NC1=C(C(=O)c3ccccc31)C2c1ccc([N+](=O)[O-])o1 (configuration not stated)	5.5*
COc1ccc(O)c(C2=NN3C(C2)c2cccc(OC)c2OC3c2ccc(O)c(OC)c2)c1 (configuration not stated)	0.94
O=C(CN1C2=NCCCN2c2ccccc21)c1ccc(O)cc1	0.16
O=C(Oc1cccc(Br)c1)c1ccco1	2.9
Cc1ccc(NS(=O)(=O)c2ccc(S(N)(=O)=O)cc2)cc1	-1.7
NC(=O)c1c(NC(=O)Cn2nc(C(F)(F)F)c3c2CCCC3)sc2c1CCCC2	-1.1
Cn1c2ccccc2n2nc(CCC(=O)O)c(=O)nc12	2.1
COc1cc(/C=N/c2nccs2)ccc1O	3.1*
Cc1ccc(Cc2cc(-c3ccc(C)cc3)n[nH]c2=O)cc1	-0.37
CC(=O)Nc1ccc(NCN2C(=O)c3ccccc3C2=O)cc1	-0.7
COc1ccc(C2C(C(=O)OC(C)(C)C)C(=O)CC(C)(O)C2C(=O)OC(C)(C)C)cc1OC (configuration not stated)	0.04

Assay outcomes (PubChem)
